Most compounds without a hit are left out; they make up all but 5.4% or so of the library.
CtBP-E1A blk: qHTS Assay for Inhibitors of the CtBP/E1A Interaction | AlphaScreen GST-E1A/His-CtBP binding, 1536-well; stronger effect = lower value | AID 651724, 2012 | CtBP / adenovirus E1A interaction (AlphaScreen) | activity change, % (no concentration beside the values) | 340,000 compounds, 0.49% hits; in the data active = activity change below about -65%; inconclusive = mostly about -30% to -63%; note: % is set by controls: 0 for no effect and ±100 for the full control effect
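Protein mix (5X: 125 nM each GST-E1A, His-CtBP) was incubated with pinned compound 2 h at 37 deg C in dark, in 50 mM Tris pH 8.0 buffer with 300 mM NaCl. Glutathione donor and nickel acceptor beads followed; AlphaScreen signal read after 1 h.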
RORgamma inh: qHTS for inhibitors of ROR gamma transcriptional activity; Nuclear receptor ROR-gamma (Mus musculus), P51450; Drosophila S2 Gal4-RORgamma UAS-luciferase reporter, 20 h; Potency, µM (series often up to 53.6 µM), inactives show top-dose activity change, negative = inhibition, most hits filed as inhibitors; 310,000 compounds, 5.4% hits; AID 2551, 2010; note: potency is the fitted concentration of half-maximal effect; % is set by controls: 0 for no effect and ±100 for the full control effect; nearly all actives have a fitted effect of over 60% in size
Target sequence (P51450 whole entry, looked up, the tested form may be a part): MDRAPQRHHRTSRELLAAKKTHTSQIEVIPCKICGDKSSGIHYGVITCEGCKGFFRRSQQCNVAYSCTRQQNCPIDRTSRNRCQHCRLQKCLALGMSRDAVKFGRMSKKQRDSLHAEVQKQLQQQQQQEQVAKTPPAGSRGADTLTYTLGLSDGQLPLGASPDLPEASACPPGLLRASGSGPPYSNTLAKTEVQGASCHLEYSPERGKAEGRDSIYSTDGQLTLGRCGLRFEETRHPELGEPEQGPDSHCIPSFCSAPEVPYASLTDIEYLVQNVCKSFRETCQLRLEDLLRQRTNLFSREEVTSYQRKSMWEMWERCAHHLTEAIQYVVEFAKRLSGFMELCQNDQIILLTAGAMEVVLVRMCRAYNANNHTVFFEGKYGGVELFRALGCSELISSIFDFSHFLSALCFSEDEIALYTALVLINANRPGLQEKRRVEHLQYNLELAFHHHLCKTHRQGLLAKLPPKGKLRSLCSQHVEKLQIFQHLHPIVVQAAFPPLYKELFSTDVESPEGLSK
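Drosophila S2 cells stably expressing Gal4-DBD/mouse RORγ fusion under metallothionein promoter plus UAS-luciferase; compound 1 h, then 700 uM CuSO4 induction for 20 h at ambient temperature; inhibition read as reduced luminescence.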
Gal4-VP16 FLuc: VP16 counterscreen qHTS for inhibitors of ROR gamma transcriptional activity | Drosophila S2 Gal4-VP16 UAS-luciferase, luminescence, 20 h | 310,000 compounds, 3.5% hits | Potency, µM (highest dose often 53.6 µM), without a hit: top-dose activity, negative = inhibition, usual class: inhibitors;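 note: Gal4-VP16 expression switched on by copper sulfate through the metallothionein promoter; potency is the fitted concentration of half-maximal effect; % is set by controls: 0 for no effect and ±100 for the full control effect; nearly all actives have a fitted effect of over 50% in size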
p53 reactivator: qHTS assay for re-activators of p53 using a Luc reporter | H1299 p53-A138V BP100-luciferase reporter, luminescence, 24 h | Potency, µM (series often up to 92.2 µM), without a hit: at the highest dose activity change, positive = activation, most hits filed as activators | 320,000 compounds, 0.063% hits | AID 504706, 2011; note: potency is the fitted concentration of half-maximal effect; % of control where 0% means no effect; nearly all actives have a fitted effect of over 45% in size
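p53-null H1299 cells stably carrying temperature-sensitive p53-A138V and a BP100-luciferase reporter were pinned with compounds (4-point, 1:5 series) and held 24 hrs at 37 deg C. Luminescence was read 10 min after detection reagent.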
Six1-Eya2 inh: qHTS Assay for Inhibitors of the Six1/Eya2 Interaction. activity change, % (concentration not given with the values). 360,000 compounds, 0.56% hits. AlphaScreen GST-Six1/His-Eya2 binding, biochemical; stronger effect = lower value. Homeobox protein SIX1 (Homo sapiens) + Protein phosphatase EYA2 (Homo sapiens), …; in the data active = activity change below about -65%; inconclusive = mostly about -30% to -63%; note: % is set by controls: 0 for no effect and ±100 for the full control effect
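Compounds are tested against tagged Six1 and Eya2 proteins bridged by glutathione donor and nickel acceptor beads; after a one-hour incubation at 37 °C without light, AlphaScreen emission is recorded.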
Numbers without * were called inactive; ? = inconclusive; . = no result shown; [ ] = another dose, or the depositor's remark. Unless noted, calls come from the whole dose curve; as a rule, active = well fitted curve in the direction sought with a large enough effect; inconclusive = small, poorly fitted or top-dose-only effect, or another doubt; inactive = no such curve, though single readings can be large; an effect the other way counts as inactive or inconclusive.

SMILES	CtBP-E1A blk	RORgamma inh	Gal4-VP16 FLuc	p53 reactivator	Six1-Eya2 inh
C/C(=N\Nc1ccccn1)c1ccc(C(C)C)cc1	0	4µM*	11µM*	17%	12
C(=N\Nc1nc2ccccc2s1)/c1ccc2c(c1)OCO2	3	7.9µM*	7.1µM*	100%	-3
Cc1ccc(C)c(C(=O)Nc2nc3ccccc3[nH]2)c1	-11	-30%	-4%	8%	-3
COC(=O)Cc1cc(=O)[nH]c(Nc2nc3ccccc3o2)n1	-17	-27%	?	29%	?
CCc1ccc(Nc2nnc(SCC(=O)NC(=O)c3cccn3C)s2)cc1	-24	?	4%[10 µM]	5%	-3
O=C(c1c(F)cccc1F)N1CCC(O)(c2ccc(F)cc2)CC1	.	10%[1.91 µM]	16%	.	-1
O=C(NNC(=O)C1CCCCC1)c1ccc(Br)cc1	.	18%	-20%[10 µM]	?	4
Clc1ccc(N2CCN(/N=C/c3ccncc3)CC2)cc1	6	-1%	?	-2%	-8
O=C(NC(=S)Nc1nc2c(s1)CCCC2)c1ccccc1	-9	0.56µM*	0.63µM*	?	4
Cc1ccc(-c2csc3ncnc(SCC(=O)Nc4nnc(C)s4)c23)cc1	-3	-44%	-6%	5%	0
CC(O)CNc1nc2ccccc2n1-c1ncnc2sc3c(c12)CCC3 (stereo not drawn)	0	?	14µM*	0%	-5
COc1cc([N+](=O)[O-])ccc1-c1ccc(/C=N/NC(=O)c2ccccc2O)o1	.	1µM*	4µM*	-3%	.
O=C1N/C(=N/N=C/c2ccco2)SC1Cc1ccccc1 (stereo not drawn)	.	1µM*	2.5µM*	-1%	-13
Cc1ccc(-c2nc(CN(CC3CCC3)CC3CCCO3)c(C)o2)s1 (stereo not drawn)	7	11µM*	17%	2%	-11
COc1ccc(NS(=O)(=O)c2cccc(NC(=O)c3ccc(S(=O)(=O)N4CCCCCC4)cc3)c2)cc1	3	-52%	3.2µM*	2%	-2
O=C(Cn1cnc(S(=O)(=O)N2CCCCC2)c1)Nc1ccc(OC(F)(F)F)cc1	-14	3%	-7%	0%	1
COc1ccc(C(=O)CN2C(=O)c3ccccc3S2(=O)=O)cc1	10	5.6µM*	?	-12%	0
COCc1cc(=O)[nH]c(Nc2nc3ccccc3o2)n1	-85*	3.5µM*	?	?	-74*
Cc1cnn(C(=S)NCCc2ccccc2)c1	29	14µM*	?	18%	22
O=S(=O)(O)c1cc(Cl)cc(N=Nc2ccc(O)cc2O)c1O	-90*	.	.	.	-92*
CC[C@H](C)[C@H](NC(=O)CNC(=O)[C@@H](NC(=O)[C@@H](NC(=O)[C@H](Cc1ccc(O)cc1)NC(=O)[C@H](CC(C)C)NC(=O)[C@H](C)NC(=O)[C@H](CCC(N)=O)NC(=O)CNC(=O)[C@@H]1CCCN1C(=O)CNC(=O)[C@H](Cc1ccccc1)NC(=O)[C@H](Cc1cnc[nH]1)NC(=O)[C@@H](NC(=O)CNC(=O)[C@H](CCCNC(=N)N)NC(=O)[C@H](CCCNC(=N)N)NC(=O)[C@@H](NC(=O)[C@H](CC(N)=O)NC(=O)[C@@H](N)CS)[C@@H](C)O)[C@@H](C)CC)[C@@H](C)O)[C@@H](C)O)C(=O)O	.	9%	-5%	.	.
CCOC(=O)C1(CC2CCCCO2)CCN(Cc2nccn2-c2cccc(C)c2)CC1 (stereo not drawn)	.	4.5µM*	13µM*	-6%	0
C=CCc1cccc2cc(C(=O)Nc3ccc(CC(=O)O)cc3)c(=O)oc12	.	4µM*	?	-5%	-5
O=C(NC(=S)Nc1ccccc1Br)c1ccc2c(c1)OCO2	3	4.5µM*	8.9µM*	?	-2
Cc1nnsc1C(=O)NC1CCCc2c1cnn2-c1ccccc1F (stereo not drawn)	-2	17%	10µM*	12%	7
SMILES	CtBP-E1A blk	RORgamma inh	Gal4-VP16 FLuc	p53 reactivator	Six1-Eya2 inh
S=C1SCN(Cc2cccnc2)CN1Cc1cccnc1	1	0.63µM*	5.6µM*	-13%	3
O=C(Nc1nnc(C2CC2)o1)c1ccc(S(=O)(=O)N2CCCCC2)cc1	-17	0.89µM*	0.56µM*	6%	-18
O=C1C(=Cc2ccccn2)CCc2ccccc21	-7	.	.	.	-15
COCCNC(=S)N/N=C/c1ccc(N2CCOCC2)cc1	3	?	20µM*	18%	-1
O=C(/C=C/c1ccc(Cl)cc1Cl)Nc1cccc(S(=O)(=O)NC2=NCCC2)c1	.	7.1µM*	8.9µM*	-8%	-17
Cc1ccc(C(=O)/C=C/C(=O)c2ccc(C)cc2)cc1	-13	5µM*	?	0%	-2
COc1ccc(/C=C/N(CCc2ccc(OC)c(OC)c2)C(=O)c2ccccn2)cc1	.	37%[10 µM]	5%[10 µM]	.	.
NNC(=O)c1cc(S(=O)(=O)N2CCOCC2)c[nH]1	-6	.	.	11%	0
Cc1cnc(C(=O)N2CCCC(C(=O)c3ccc(C(C)(C)C)cc3)C2)cn1 (stereo not drawn)	-3	-20%	-4%	0%	-4
CC(/C=C/c1ccccc1)=N\NC(=O)c1ccncc1	8	7.1µM*	11µM*	14%	-1
Cn1ncc2c(NNC(=O)c3ccc(Cl)cc3Cl)ncnc21	-4	6.3µM*	7.1µM*	6%	-10
CCOc1ccccc1/C=N/NC(=O)C[n+]1ccccc1	.	.	.	-1%	2
Oc1c(Cl)cc(CN2CCCCC2)c2cccnc12	.	4.5µM*	3.5µM*	-4%	.
COc1ccc(CCNC(=S)Nc2ccccc2)cc1	8	2µM*	7.1µM*	1%	-4
Cc1ccc2ccccc2c1NC(=O)CNCc1ccccc1	1	.	.	.	-1
CCOC(=O)c1cnc(-n2nc(C)cc2C)nc1NCc1ccc2c(c1)OCO2	-1	3.5µM*	3.2µM*	-3%	-7
O=c1cnc2cnc(N3CCNCC3)nc2n1C1CC1	.	17%	-7%	.	.
CCOC(=O)C1CCN(C(=O)c2cc3c(ccc4ccccc43)o2)CC1	-1	-39%	-3%	-7%	1
COc1ccc(N2C(=O)CC(N(CCc3ccc(S(N)(=O)=O)cc3)C(=S)Nc3ccccc3)C2=O)cc1 (stereo not drawn)	-17	22%	3%	-4%	-1
COc1ccc(-c2cc(-c3n[nH]c(=S)n3-c3cc(OC)ccc3OC)[nH]n2)cc1	2	?	-3%	2%	-19
CCC(C)n1c(NC(=O)c2ccccc2)c(C#N)c2nc3ccccc3nc21 (stereo not drawn)	-16	10µM*	?	-8%	59
O=S(=O)(c1ccccc1)N1CCC2(CCCN(Cc3ccccc3)C2)CC1	.	9%	-4%	.	.
Cc1noc(C)c1C(=O)N1CCC2(CCCN(c3ccncc3)C2)CC1	.	23%	8%	.	.
COc1ccc(OC)c(S(=O)(=O)NC2CCSc3ccccc32)c1 (stereo not drawn)	10	2%	-3%	1%	-7
COc1cc(Cn2nnc3ccccc32)cc(Br)c1O	.	6%	8%	.	1
Cc1cc(/C=N/NC(=O)c2cccs2)c(C)n1-c1ccccc1	-13	?	?	37%	-13

From PubChem BioAssay
